This excerpt belongs to a sample that is enriched for hits.
ClpP mod = qHTS Assay for Activators of ClpP; ATP-dependent Clp protease proteolytic subunit (Bacillus subtilis (strain 168)), P80244; purified B. subtilis ClpP, FRET peptide cleavage, 20 min; Potency, µM (doses to about 57.5 µM), without a hit: at the highest dose activity change, negative = active; 1.9% of 340,000 active; AID 651965, 2013; active means well fitted falling curve with a large enough effect; inconclusive means small, poorly fitted or top-dose-only effect; inactive means no such curve, though single readings can be large or run the other way; further: potency means the concentration at half of the fitted maximal effect; the source files actives as falling curves though it sought activators and does not explain the sign; nearly all actives have a fitted effect of over 65% in size
Target sequence (P80244 whole entry, looked up): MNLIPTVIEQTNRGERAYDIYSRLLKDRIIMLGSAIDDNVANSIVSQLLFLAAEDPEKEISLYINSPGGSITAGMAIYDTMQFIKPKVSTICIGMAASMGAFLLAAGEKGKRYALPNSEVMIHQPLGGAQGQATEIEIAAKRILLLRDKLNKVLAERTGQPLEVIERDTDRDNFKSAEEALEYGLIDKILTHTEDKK
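Purified B. subtilis ClpP, 10 microg/mL final in Tris/HCl pH8 with KCl, BSA, glycerol and Tween-20, cleaved an Abz/nitrotyrosine-quenched decapeptide. Fluorescence (ex 320, em 430) was read at 0 and 20 min at room temperature. Delta was normalized to 5.8 microM ADEP and DMSO/no-enzyme controls.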
CBFb RUNX1 block = CBF-beta/RUNX1 interaction disruption | AlphaScreen CBFb-His/RUNX1-biotin binding, biochemical | Potency, µM (top dose mostly 59.8 µM), for the others: top-dose activity, negative = inhibition, usual class: inhibitors | 230,000 tested, under 10 active | AID 1477; active means well fitted curve in the direction sought with a large enough effect; inconclusive means small, poorly fitted or top-dose-only effect, or effect the other way, or another doubt; inactive means no such curve, though single readings can be large or run the other way; further: % of control where 0% means no effect
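AlphaScreen proximity signal reports loss of binding between His-tagged CBF-beta and biotin-labelled RUNX1, each at 30 nM. Proteins are pre-associated for 20 minutes, compounds added for 15 minutes, then beads for 90 minutes, all at ambient temperature.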
MBNL1-CUG inh = inhibitors of human MBNL1 binding to CUG repeat RNA | Q9NR56 | TR-FRET MBNL1-His/biotin-(CUG)12 binding, 665/545 ratio | Potency, µM (doses to about 57.5 µM), inactives show top-dose activity change, negative = inhibition, most hits filed as inhibitors | 0.036% of 280,000 active | AID 2675; active means well fitted inhibition curve with a large enough effect in the signal ratio, with a control signal flat, not every such curve was filed as active; inconclusive means small, poorly fitted or top-dose-only effect, or effect the other way, or a change in a side signal; inactive means no such curve, though single readings can be large or run the other way; the % refers to the signal ratio; further: potency means the concentration at half of the fitted maximal effect; on the % scale 0 is the no-effect control and ±100 the full control effect
Target sequence (Q9NR56 whole entry, looked up): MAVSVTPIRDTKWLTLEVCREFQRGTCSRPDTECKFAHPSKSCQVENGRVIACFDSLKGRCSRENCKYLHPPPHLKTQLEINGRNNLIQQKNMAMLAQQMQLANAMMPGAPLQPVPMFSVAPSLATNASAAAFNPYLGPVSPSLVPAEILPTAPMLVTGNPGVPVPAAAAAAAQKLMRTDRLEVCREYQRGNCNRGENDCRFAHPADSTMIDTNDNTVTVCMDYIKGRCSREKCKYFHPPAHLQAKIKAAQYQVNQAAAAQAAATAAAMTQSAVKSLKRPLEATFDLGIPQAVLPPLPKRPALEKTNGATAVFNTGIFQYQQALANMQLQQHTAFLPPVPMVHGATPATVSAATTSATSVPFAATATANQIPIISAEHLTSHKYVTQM
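TR-FRET readout: Ex 340 nm, 665/545 nm emission ratio, normalized to buffer-only (basal) and MBNL1-(CUG)12 controls. Complex of MBNL1-His with Biotin-(CUG)12, compounds 92 nM–58 uM, incubated 60 min at room temperature.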
Rango-impB inh = Rango-importin beta binding inhibition. Rango CFP/YFP FRET sensor + importin beta, 45 min. AID 540263. Potency, µM (top dose mostly 92.2 µM), for inactives: at the top dose inhibition of complex formation. Q14974. 0.031% of 340,000 active;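 further: potency means the concentration at half of the fitted maximal effect; 0% = DMSO wells and 100% = buffer wells lacking importin beta; nearly all actives have a fitted effect of over 15% in size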
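Inhibition scored from the CFP 486 nm/YFP 530 nm FRET ratio 45 min after adding 0.125 microM importin beta to 50 nM Rango biosensor preincubated 5 min with compound (room temperature, PBS with DTT, Tween-20, BSA). No-importin wells as positive control.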
Rango dissoc inh = inhibitors of RanGTP-induced Rango-importin beta complex dissociation. AID 540253. 0.071% of 340,000 active. Potency, µM (doses to about 46.1 µM), without a hit: at the highest dose activity change, negative = inhibition. Biochemical FRET Rango-importin beta, RanGTP-induced dissociation; further: potency means the concentration at half of the fitted maximal effect; % of control where 0% means no effect; nearly all actives have a fitted effect of over 45% in size
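Quantitative HTS using a FRET biosensor: 0.1 uM Rango, 0.25 uM importin beta, 0.6 uM Ran, 2 mM GTP, 0.2 uM RCC1 final, PBS with DTT, Tween-20 and BSA. Post-read taken 45 min after Ran addition.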
* hit, by the source's call; u = inconclusive; x = not tested or not shown; [ ] = dose if it differs, or a comment. Unless noted, the call rests on the fitted dose curve.

SMILES	ClpP mod	CBFb RUNX1 block	MBNL1-CUG inh	Rango-impB inh	Rango dissoc inh
Cc1cc2nnc(SC(C)C)n2c2ccccc12	28.2µM*	8.5%	8.1%	1.8%	5.8%
COc1ccccc1N1CCN(c2ncnc3c2c(-c2ccccc2)cn3-c2cccc(C)c2)CC1	11.2µM*	x	x	x	x
Cc1cc2oc(=O)c(CC(=O)O)c(C)c2c2occ(-c3ccc(F)cc3)c12	28.2µM*	x	x	x	x
CN(C)C(CNC(=O)c1cccs1)c1ccco1 (stereo unspecified)	-1.8%	x	x	2.6%	-7.8%
C/C(CC(=O)Nc1ccc(Cl)cc1Cl)=N\NC(=O)C(=O)N1CCCC1	x	-2.9%	2.6%	4.1%	6.6%
Nc1ccccc1C(=O)NC(=O)Nc1ccc(Oc2ncc(Br)cn2)c(Cl)c1	22.4µM*	x	x	-6.5%	-22.0%
COc1ccc(-c2c(C#N)c(N)nc3c2CCc2ccccc2-3)cc1OC	12.6µM*	20.6%	21.1%	-0.6%	-5.9%
O=c1c2[nH]c3ccccc3c2ncn1CCN1CCNCC1	u	4.8%	2.0%	-0.2%	-4.5%
O=C1CC(c2nnc(Cc3ccccc3Cl)o2)CN1c1ccccc1 (stereo unspecified)	-1.0%	x	x	x	x
COc1cccc(/C=N/n2c(N)c(S(=O)(=O)c3cccs3)c3nc4ccccc4nc32)c1	2.82µM*	0.0%	-9.8%	-0.4%	1.9%
Cc1cccc(-c2nc3scc(CCNS(=O)(=O)c4ccc(Oc5ccccc5)cc4)n3n2)c1	0.5%	x	x	x	x
COc1ccc(CNc2nc3ccccc3c3nc(-c4ccccc4)nn23)cc1	28.2µM*	x	x	x	x
CCn1cc(C(=O)N(C)Cc2ccccc2)c(=O)c2cc(S(=O)(=O)N3CCCCC3)ccc21	-0.9%	x	x	x	x
c1ccc2c(C3OCC4(CCCC4)CO3)cccc2c1	-4.8%	x	x	x	x
COC(=O)c1[nH]c2ccc(Cl)cc2c1NC(=O)CN1CCC(C(N)=O)CC1	-21.9%	2.2%	9.0%	0.5%	18.2%
c1ccc(-n2c(-c3ccco3)nnc2-c2ccco2)cc1	14.1µM*	-2.5%	-8.4%	-1.1%	-25.9%
COc1cccc(CNC(=O)c2cc3cccc4c3n2CC(C)S4)c1OC (stereo unspecified)	35.5µM*	x	x	x	x
Cc1ccc(N(C(=O)c2cccc(C)c2)S(=O)(=O)c2ccc(Cl)cc2)cc1	-2.0%	x	x	x	x
COc1ccc(C(=O)Nc2ccc3nc(SCc4ccc(C)cc4)sc3c2)cc1	25.1µM*	x	x	x	x
COc1ccc(/C=C/c2nc(C#N)c(N3CCC(C)CC3)o2)cc1OC	4.7%	x	x	x	x
COC(=O)c1[nH]c2ccc(C)cc2c1NC(=O)CN1CCN(C(=O)c2ccccc2)CC1	14.1µM*	6.2%	13.8%	-2.2%	4.4%
CNC(=O)c1ccc2nc(-c3cccc(C)c3)c(-c3cccc(C)c3)nc2c1	4.2%	x	x	x	x
Cc1nc(-c2coc3cc(OCC(=O)O)ccc3c2=O)cs1	35.5µM*	0.3%	-1.3%	-2.4%	2.1%
COc1ccc2nc3oc(C(=O)N4CCC(C(N)=O)CC4)cc3cc2c1	28.2µM*	-3.1%	u	-4.0%	-7.6%
CCC(NC(=O)OC(C)(C)C)C(=O)Oc1ccc2c3c(c(=O)oc2c1)CCC3 (stereo unspecified)	215.3%	-3.7%	23.9%	u	11.6µM*
SMILES	ClpP mod	CBFb RUNX1 block	MBNL1-CUG inh	Rango-impB inh	Rango dissoc inh
CCn1c(=O)cc(OCC(=O)Nc2ccccc2Cl)c2ccccc21	-2.3%	x	x	x	x
COC(=O)c1c(-c2ccccc2)csc1NC(=O)c1c(-c2ccccc2)noc1C	u	0.6%	2.5%	3.5%	4.8%
CC(=O)c1cc(C#N)c(NCc2ccccc2)nc1C	x	-1.6%	14.3%	0.3%	1.3%
COc1cccc(CN2CCC2(C)C(=O)Nc2cccc3cccnc23)c1F (stereo unspecified)	28.2µM*	x	x	x	x
O=C(CN1CCCC1)N1CCCc2c1c(=O)oc1ccc(OCc3ccccc3)cc21	31.6µM*	-3.5%	u	-1.5%	-6.5%
CCOc1ccc(-c2cc3nc(C4CCN(C(=O)OC(C)(C)C)CC4)c(C(=O)Nc4ccc(C)c(F)c4)cn3n2)cc1	-20.7%	x	x	x	x
O=C(c1ccc2c(c1)N(Cc1ccc(F)cc1)C(=O)c1ccccc1S2(=O)=O)N1CCCCCC1	-1.3%	x	x	x	x
O=C(Cn1c(-c2cccs2)cc2ccccc21)NCc1ccccc1Br	31.6µM*	x	x	x	x
C=CCOC(=O)Nc1c(C(=O)OC)[nH]c2ccc(Cl)cc12	31.6µM*	2.9%	-7.2%	2.4%	34.9%
COc1ccc(-n2cc(C(=O)NCCc3cc(OC)ccc3OC)c3ccccc3c2=O)cc1	-4.7%	x	x	x	x
CCOc1ccc(NC(=O)CCN2CCN(S(=O)(=O)c3cc(Cl)ccc3OC)CC2)cc1	28.2µM*	12.6%	2.2%	2.0%	-7.9%
COc1ccc2ccccc2c1C1NC(=O)c2ccccc2N1 (stereo unspecified)	14.1µM*	x	x	-6.2%	18.8%
CCOC(=O)C1=C(C)NC2=C(C(=O)C(C(=O)OCC)C(c3ccco3)C2)C1c1ccccn1 (stereo unspecified)	31.6µM*	8.8%	6.5%	u	u
O=C(Nc1ncc2c(n1)-c1ccccc1CC2)c1ccc(Cl)cc1	28.2µM*	-5.8%	-4.3%	-2.1%	6.2%
CCOC(=O)C1CCCN(C(=O)CCC(=O)Nc2ccc3nc(N4CCOCC4)cc(C)c3c2)C1 (stereo unspecified)	8.91µM*	5.1%	-9.3%	-0.6%	-2.7%
CCN(CC)C(=O)Cn1cc(S(=O)(=O)CC(=O)Nc2ccccc2C)c2ccccc21	28.2µM*	x	x	0.5%	-2.5%
Cc1[nH]n2c(=O)c3c(nc2c1-c1ccc(Cl)cc1)CCC3	25.1µM*	8.5%	-8.7%	2.6%	4.1%
Cc1c(Cl)cccc1NC(=O)CSc1nc(=O)n(CCN2CCOCC2)c2c1CCC2	-7.4%	x	x	x	x
CN(C)C(CNC(=O)c1ccco1)c1cccs1 (stereo unspecified)	11.2µM*	x	x	0.5%	4.7%
COc1ccc2oc(C(=O)OCC(=O)N3CC(C)CC(C)C3)c(C)c2c1 (stereo unspecified)	14.1µM*	x	x	0.3%	13.0%
O=C(O)CCC(=O)N1CCCC1C(=O)O (stereo unspecified)	x	16.1%	x	x	x
Cc1ccc(Nc2nc(-c3cccnc3)nc3ccccc23)cc1	x	5.8%	-2.9%	0.6%	4.0%
CC1Cn2c(C(=O)NCc3cccc(Br)c3)cc3cccc(c32)S1 (stereo unspecified)	31.6µM*	x	x	x	x
COc1cccc(C2CC(c3cccs3)=NN2C(=O)CSc2nc3ccccc3o2)c1OC (stereo unspecified)	8.91µM*	-1.5%	-1.5%	2.5%	6.4%
Cc1nn(-c2ccccc2)c2nc(C3CC3)cc(C(=O)Nc3ccccc3F)c12	4.6%	x	x	x	x
CN1CCc2c(cc(O)c(O)c2Cl)C(c2cccc(Cl)c2)C1 (stereo unspecified)	x	-6.7%	x	x	x

Bioassay records from PubChem BioAssay.
